In the library only some 11% were active in any assay of this set; here they are far more common.
ERK AVP inh = qHTS Assay for Inhibitors of the ERK Signaling Pathway using a Homogeneous Screening Assay; HEK293-V1b, vasopressin-stimulated pERK AlphaScreen; Potency, µM (doses to about 57.5 µM), usual class: inhibitors; hit rate 0.99% among 72,000; also: nearly all actives have a fitted effect of over 55% in size
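Phosphorylated ERK1/2 detected via AlphaScreen bead proximity in lysates of V1b-expressing HEK293 cells given 25 nM vasopressin for 5 min after 30 min compound exposure (37 °C). AC50 from Hill equation; basal DMSO 0%, vasopressin 100%.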
HADH2 inhib = qHTS Assay for Inhibitors of HADH2 (Hydroxyacyl-Coenzyme A Dehydrogenase, Type II). hit rate 3.4% among 73,000. recombinant HADH2, NADH fluorescence, beta-hydroxybutyryl-CoA. AID 886, 2007. Potency, µM (series often up to 57.1 µM), usual class: inhibitors. 3-hydroxyacyl-CoA dehydrogenase type-2 (Homo sapiens), Q99714; also: nearly all actives have a fitted effect of over 60% in size
Target sequence (Q99714 whole entry, looked up, one chain of several): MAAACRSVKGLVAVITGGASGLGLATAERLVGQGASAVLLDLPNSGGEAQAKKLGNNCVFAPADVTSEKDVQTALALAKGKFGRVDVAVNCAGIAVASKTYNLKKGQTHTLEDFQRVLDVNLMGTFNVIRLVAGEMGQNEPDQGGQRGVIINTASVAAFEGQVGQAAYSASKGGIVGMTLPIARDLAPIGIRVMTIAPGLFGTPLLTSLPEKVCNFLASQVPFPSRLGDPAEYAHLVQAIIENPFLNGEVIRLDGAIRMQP
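Read-out: 360 nm excitation, 450 nm emission, kinetic over 4 min. Conditions: His-tagged human HADH2 20 nM, pH 9.0 Tris with Tween-20, 1 mM NAD+, 90 uM beta-hydroxybutyryl-CoA.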
FLuc inh = qHTS Assay for Inhibitors of Firefly Luciferase. purified firefly luciferase, luminescence, 8 min. Potency, µM (top dose mostly 57.1 µM), actives largely listed as inhibitors. hit rate 2.2% among 72,000; also: nearly all actives have a fitted effect of over 40% in size
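Substrate buffer containing 10 uM ATP (pH 7.2 imidazole, Mg2+, KCl, detergent, BSA) is dispensed, compound pinned in, then luciferase/luciferin detector mix added. After 8 min at ambient temperature, light output is measured.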
15-hLO inh = qHTS Assay for Inhibitors of 15-hLO (15-human lipoxygenase); Polyunsaturated fatty acid lipoxygenase ALOX15 (Homo sapiens), P16050; purified 15hLO-1, xylenol orange hydroperoxide absorbance; Potency, µM (top dose mostly 57.1 µM), hits mostly inhibitors; hit rate 1.4% among 74,000; also: nearly all actives have a fitted effect of over 55% in size
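Quantitative HTS in 25 mM Hepes pH 7.5 containing 0.01% Triton X-100: human 15hLO-1 at 40 nM, arachidonic acid at 50 uM, 6 min turnover. Product quantified via ferrous oxidation/xylenol orange, 573:405 nm absorbance ratio.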
PK Bst = Pyruvate Kinase. purified pyruvate kinase, luminescence ATP production; ribose 5-phosphate activator present at AC10. Potency, µM. hit rate 1.2% among 51,000. AID 361, 2006; in the data active = potency below about 11 µM; inconclusive = mostly about 12 µM to 25 µM;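 the screen sought inhibitors and activators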
HSD17B inhib = qHTS Assay for Inhibitors of HSD17B4, hydroxysteroid (17-beta) dehydrogenase 4; 3-hydroxyacyl-CoA dehydrogenase type-2 (Homo sapiens), Q99714; recombinant HSD17B10, NADH fluorescence kinetic; Potency, µM (titrated, usually from 57.1 µM), usual class: inhibitors; hit rate 7.6% among 75,000; AID 893, 2007;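 also: the protocol describes HADH2 (HSD17B10) and not the HSD17B4 of the title; nearly all actives have a fitted effect of over 70% in size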
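Activity followed as NADH fluorescence increase (ex 360, em 450 nm) every 30 seconds for 4 min, using final 90 uM beta-hydroxybutyryl CoA and 1 mM NAD+. Recombinant His-tagged enzyme, 20 nM, pH 9.0 Tris buffer, 15 min compound preincubation.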
Numbers stand for hits; [ ] = dose if it differs, or a comment. Unless noted, calls follow the shape of the dose curve; as a rule, active = well fitted curve in the direction sought with a large enough effect; inconclusive = small, poorly fitted or top-dose-only effect, or another doubt; inactive = no such curve, though single readings can be large; an effect the other way counts as inactive or inconclusive.

What do the screens show for `Clc1ccc2nc(N3CCCCC3)[nH]c2c1`?
ERK AVP inh: inactive; HADH2 inhib: inactive; FLuc inh: 13µM; 15-hLO inh: inactive; PK Bst: inactive; HSD17B inhib: inactive

How did CC(=O)N(C(C)=O)c1ccc2nc(C)[nH]c(=O)c2c1 do in these assays?
ERK AVP inh: inactive; HADH2 inhib: inactive; FLuc inh: inactive; 15-hLO inh: inactive; PK Bst: inactive; HSD17B inhib: inactive

Results for Cc1ccc(C2CC(=O)N3CN(c4ccc(Br)cc4)CSC3=C2C#N)o1 (stereo not given) ?
ERK AVP inh: inactive; HADH2 inhib: 7.9µM; FLuc inh: inactive; 15-hLO inh: 2.5µM; PK Bst: inactive; HSD17B inhib: 13µM

What do the screens show for `[O-][n+]1onc2c1CCc1nnc(-c3ccccc3)cc1-2`?
ERK AVP inh: inactive; HADH2 inhib: inactive; FLuc inh: inactive; 15-hLO inh: inactive; PK Bst: inactive; HSD17B inhib: inconclusive

Results for COCCCNc1ncnc2nc[nH]c12 ?
HADH2 inhib: inactive; FLuc inh: 6.3µM; 15-hLO inh: inactive; HSD17B inhib: inactive

Results for Nc1ccccc1NC(=O)c1ccccc1N ?
ERK AVP inh: inactive; HADH2 inhib: inactive; FLuc inh: inactive; 15-hLO inh: inactive; PK Bst: inactive; HSD17B inhib: 31.6µM

How did COc1ccc(-c2nc3cnc(N4CCN(C)CC4)nc3n(C3CC3)c2=O)cc1 do in these assays?
ERK AVP inh: inactive; HADH2 inhib: inactive; FLuc inh: inactive[11.4 µM]; 15-hLO inh: inactive; HSD17B inhib: inactive

Results for CCCC[C@@H]1C[C@H]1C(NC(=O)c1ccccc1)c1ccc(C(F)(F)F)cc1 (stereo not given in full) ?
ERK AVP inh: inactive; HADH2 inhib: inactive; HSD17B inhib: inactive

How did Cc1cn([C@H]2C=C[C@H](CO)O2)c(=O)[nH]c1=O do in these assays?
HADH2 inhib: inactive; FLuc inh: inactive

What do the screens show for `COCn1c2ccccc2c2nnc(C(=O)O)nc21`?
ERK AVP inh: inactive[11.5 µM]; HADH2 inhib: inactive[11.4 µM]; 15-hLO inh: inactive[11.4 µM]; HSD17B inhib: inactive[11.4 µM]

How did c1cncc(-c2nc(N3CCCCCC3)c3ccccc3n2)c1 do in these assays?
ERK AVP inh: 20µM; HADH2 inhib: inactive; FLuc inh: inactive; 15-hLO inh: inactive; PK Bst: inactive; HSD17B inhib: inconclusive

Results for CCOc1ccc2nc(NCCNC(=O)C3CC3)c(C)cc2c1 ?
ERK AVP inh: inactive; HADH2 inhib: inactive; FLuc inh: inactive; 15-hLO inh: inactive; HSD17B inhib: 31.6µM

How did C=C(C)c1cccc(C(C)(C)NC(=O)N2CCN(c3ccccn3)CC2)c1 do in these assays?
ERK AVP inh: inactive; HADH2 inhib: inactive; FLuc inh: inactive; 15-hLO inh: inactive; HSD17B inhib: 25.1µM

What do the screens show for `CC(C)C[C@@H](CC(=O)N[C@@H](CCC(=O)O)CC(=O)O)NC(=O)[C@@H]1CCCC[C@H]1NC(=O)C[C@@H](NC(=O)C[C@H](Cc1ccccc1)NC(=O)[C@@H]1CCCC[C@H]1N)C(C)C`?
HADH2 inhib: inactive

How did CC(=O)c1sc(NC(=O)CN2C(=O)CCC2=O)nc1C do in these assays?
ERK AVP inh: inactive; HADH2 inhib: inactive; FLuc inh: inactive; 15-hLO inh: inactive; PK Bst: inactive; HSD17B inhib: inactive

Results for O=c1oc2cc(OCc3nn[nH]n3)ccc2c2c1CCCC2 ?
ERK AVP inh: inactive; HADH2 inhib: 16µM; FLuc inh: inactive; 15-hLO inh: inactive; PK Bst: inactive; HSD17B inhib: 25µM

Results for CC(=O)Nc1ccc(S(=O)(=O)Nc2cccc(-c3nc4cc(C)ccc4o3)c2)cc1 ?
ERK AVP inh: inactive; HADH2 inhib: inactive; FLuc inh: inactive; 15-hLO inh: inactive; PK Bst: inactive; HSD17B inhib: inactive

What do the screens show for `CC(=O)c1cc2c(cc1NC(=O)Nc1cccc(Cl)c1)OCCO2`?
ERK AVP inh: inconclusive; HADH2 inhib: inactive; FLuc inh: inactive; 15-hLO inh: inactive; PK Bst: inactive; HSD17B inhib: 32µM
